Counter-ions that a name gives are not always drawn. ± gives the standard deviation of the averaged measurements.
Assays:
Assay in all cases: cell viability (% of vehicle); higher = less cytotoxic
Conditions in all cases: 10 µM; 72 h
[1] = tested on: HCI01 (cells of a triple-negative basal-like breast cancer xenograft)
[2] = tested on: HCI03 (cells of an ER-positive luminal breast cancer xenograft)
[3] = tested on: HCI09 (cells of a triple-negative luminal androgen receptor type breast cancer xenograft)
[4] = tested on: HCI11 (cells of an ER-positive luminal breast cancer xenograft)
[5] = tested on: HCI13 (cells of an ER-positive luminal breast cancer xenograft)
[6] = tested on: HCI16 (cells of a triple-negative basal-like breast cancer xenograft)
[7] = tested on: UCD52 (cells of a triple-negative basal-like breast cancer xenograft)
[8] = tested on: WHIM2 (cells of a triple-negative basal-like breast cancer xenograft)
[9] = tested on: WHIM30 (cells of a triple-negative basal-like breast cancer xenograft)
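Also: PDX cells carrying CMV promoter-driven luciferase, viability read as total photon flux per second by IVIS imaging following D-luciferin, vehicle control 0.1% DMSO.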

SMILES	cell viability [1]	cell viability [2]	cell viability [3]	cell viability [4]	cell viability [5]	cell viability [6]	cell viability [7]	cell viability [8]	cell viability [9]
CN(C)CC(c1ccc(O)cc1)C1(O)CCCCC1.O.O=C(O)CCC(=O)O (configuration not stated) [Desvenlafaxine Succinate]	91 ± 6.9	153	107 ± 13	92.6	110 ± 9.4	129	92.4 ± 9.8	105 ± 10	133 ± 2.2
Cn1c(=O)c2c(ncn2CC(O)CO)n(C)c1=O (configuration not stated) [Dyphylline]	98.4 ± 7.5	122	98 ± 15	114	117 ± 14	85.9	90.2 ± 3.7	104 ± 1.1	119 ± 24
CC1Cc2ccccc2N1NC(=O)c1ccc(Cl)c(S(N)(=O)=O)c1 (configuration not stated) [Indapamide]	98 ± 9.9	100	94.6 ± 4.7	88.8	110 ± 14	128	80.2 ± 1.6	107 ± 18	105 ± 3.4
Nc1ccc(C(=O)[O-])c(O)c1.O.O.[Na+] [Sodium 4-Aminosalicylate]	138 ± 21	157	108 ± 20	95.3	96.8 ± 13	143	77.7 ± 16	87.9 ± 20	92.3 ± 1.1
Cc1nc(C(=O)NCC(=O)O)c(O)c2ccc(Oc3ccccc3)cc12	122 ± 2.7	189	88.7 ± 11	140	113 ± 4.4	88.2	107 ± 14	160 ± 8.2	116 ± 14
CC(Nc1ncnc2nc[nH]c12)c1cc2cccc(Cl)c2c(=O)n1-c1ccccc1 (configuration not stated)	91.5 ± 1.5	53.1	71.9 ± 26	66.4	45.8 ± 4.9	81.8	67.3 ± 1.7	51.1 ± 15	95.3 ± 2.1
C[C@H](C(=O)O)c1ccc(-c2ccccc2)c(F)c1 [(S)-Flurbiprofen]	109 ± 15	138	98.3 ± 21	78.6	98.7 ± 1.3	107	103 ± 2.4	103 ± 13	106 ± 5.7
O=C(NCC(O)CO)c1ccncc1Nc1ccc(I)cc1F (configuration not stated)	72.8 ± 3.9	72.9	55.3 ± 28	83.1	64.4 ± 5.6	116	70.57 ± 0.44	41.9 ± 8.5	130 ± 14
Cc1cn(C2C=CC(CO)O2)c(=O)[nH]c1=O (configuration not stated) [Stavudine (d4T)]	112 ± 12	115	110 ± 14	91	82.13 ± 0.67	117	104 ± 11	95.9 ± 9.4	127 ± 5
COC1C(O)CC(=O)OC(C)CC=CC=CC(OC2CCC(N(C)C)C(C)O2)C(C)CC(CC=O)C1OC1OC(C)C(OC2CC(C)(O)C(O)C(C)O2)C(N(C)C)C1O (configuration not stated) [Spiramycin]	133 ± 7.7	125	110 ± 12	116	78.9 ± 20	138	94.4 ± 1.5	149 ± 30	123 ± 5.8
Cc1ccsc1C(=CCCN1CCC[C@@H](C(=O)O)C1)c1sccc1C [Tiagabine hydrochloride]	100 ± 1.8	93.2	90.8 ± 14	86.4	96.1 ± 6.3	95.6	97.2 ± 14	109 ± 34	105 ± 2
O=C([O-])Cc1ccccc1Nc1c(Cl)cccc1Cl.[K+] [Diclofenac Potassium]	117 ± 9.3	106	100 ± 24	100	65.9 ± 1.7	114	73.8 ± 2.9	109 ± 28	117 ± 39
N[C@@H](Cc1cc(I)c(Oc2cc(I)c(O)c(I)c2)c(I)c1)C(=O)O [L-Thyroxine]	66.5 ± 44	151	114 ± 14	93.3	150 ± 56	136	85 ± 2.5	93.6 ± 27	177 ± 6.2
CC(=O)O.CC(O)C(CO)NC(=O)C1CSSCC(NC(=O)C(N)Cc2ccccc2)C(=O)NC(Cc2ccccc2)C(=O)NC(Cc2c[nH]c3ccccc23)C(=O)NC(CCCCN)C(=O)NC(C(C)O)C(=O)N1 (configuration not stated) [Octreotide acetate]	86.6 ± 6.2	135	87.9 ± 14	95.4	87.9 ± 3.6	90.1	84.3 ± 9.8	86.9 ± 20	102 ± 15
Nc1ncnc2c1ncn2C1OC(CO)C(O)C1O (configuration not stated) [Vidarabine]	64.8 ± 36	136	90.1 ± 5.1	86.9	106 ± 6.1	96.1	80.5 ± 2.9	105 ± 19	153 ± 7.4
CC1(C)SC2C(NC(=O)C(C(=O)[O-])c3ccccc3)C(=O)N2C1C(=O)[O-].[Na+].[Na+] (configuration not stated) [Carbenicillin, Disodium Salt]	93 ± 4.2	92.6	94 ± 0.98	103	86.7 ± 1.1	105	85.4 ± 3.6	110 ± 17	115 ± 2
CC1=C(C(=O)O)N2C(=O)C(NC(=O)C(N)c3ccccc3)C2SC1 (configuration not stated) [Cephalexin]	135 ± 38	122	86.6 ± 21	101	76.3 ± 2.8	113	114.8 ± 0.94	118 ± 12	111 ± 5.6
Cc1cccc(C)c1OCC(=O)NC(Cc1ccccc1)C(O)CC(Cc1ccccc1)NC(=O)C(C(C)C)N1CCCNC1=O (configuration not stated) [Lopinavir]	83 ± 1.7	102	57.3 ± 20	88.4	93.7 ± 6.3	116	48 ± 4	73.6 ± 13	96.4 ± 16
CNC1C(OC2C(OC3C(O)C(O)C(N=C(N)N)C(O)C3N=C(N)N)OC(C)C2(O)C=O)OC(CO)C(O)C1O.CNC1C(OC2C(OC3C(O)C(O)C(N=C(N)N)C(O)C3N=C(N)N)OC(C)C2(O)C=O)OC(CO)C(O)C1O.O=S(=O)(O)O.O=S(=O)(O)O.O=S(=O)(O)O (configuration not stated) [Streptomycin sulfate]	82.6 ± 31	97.7	84.6 ± 5.9	82.9	90 ± 1.7	103	84.1 ± 3.6	81.8 ± 12	86.6 ± 7.4

SMILES	cell viability [1]	cell viability [2]	cell viability [3]	cell viability [4]	cell viability [5]	cell viability [6]	cell viability [7]	cell viability [8]	cell viability [9]
CCCCNC(=O)NS(=O)(=O)c1ccc(C)cc1 [Tolbutamide]	80.9 ± 42	118	91.4 ± 5.3	83.6	88.9 ± 3.6	101	96.6 ± 5.1	105 ± 25	101 ± 8.5
Nc1nc(=O)c2ncn(COCCO)c2[nH]1 [Acyclovir]	103 ± 7.2	107	55.9 ± 49	113	154 ± 13	87.8	91.1 ± 11	96 ± 2.8	108 ± 19
CC(=O)Oc1cccc2c1C(=O)c1c(OC(C)=O)cc(C(=O)O)cc1C2=O [Diacerein]	57 ± 39	93.9	79.1 ± 34	77.8	109 ± 11	146	98.6 ± 6.8	123 ± 39	60.3 ± 16
COc1cc(NS(=O)(=O)c2ccc(N)cc2)nc(OC)n1 [Sulfadimethoxine]	91.8 ± 17	155	103 ± 14	103	116 ± 1.2	118	112 ± 5.2	86.1 ± 9.4	172 ± 27
CCC(C)n1ncn(-c2ccc(N3CCN(c4ccc(OCC5COC(Cn6cncn6)(c6ccc(Cl)cc6Cl)O5)cc4)CC3)cc2)c1=O (configuration not stated) [Itraconazole]	93.5 ± 38	81.2	56.7 ± 1.2	78.5	84.3 ± 4.1	129	68.6 ± 12	131 ± 17	94.7 ± 1.1
CC(C)n1c(C=CC(O)CC(O)CC(=O)O)c(-c2ccc(F)cc2)c2ccccc21 (configuration not stated) [Fluvastatin]	91.2 ± 13	130	65.7 ± 18	162	192 ± 10	109	59.3 ± 12	48.9 ± 2.5	139 ± 14
CC(=O)Nc1ccc(O)cc1 [Acetaminophen]	93.9 ± 24	101	98.4 ± 7.2	80.4	116 ± 14	126	102 ± 6.9	92.71 ± 0.48	97.4 ± 3.5
CN1C(C(=O)Nc2ccccn2)=C(O)c2sccc2S1(=O)=O [Tenoxicam]	122 ± 9.7	126	114 ± 24	89.7	64.9 ± 7.4	119	87.2 ± 4.1	123 ± 33	159 ± 5.4
O=C(O)[C@H](O)[C@@H](O)C(=O)O.c1cnc2cc3c(cc2n1)C1CNC[C@@H]3C1 [Varenicline Tartrate]	169.5 ± 0.68	128	131 ± 5.6	138	128.8 ± 0.16	153	99.9 ± 8.8	106 ± 5.1	158 ± 25
CC(=O)N=c1sc(S(N)(=O)=O)nn1C [Methazolamide]	103 ± 7.7	114	92.5 ± 21	119	119 ± 9.3	122	93.9 ± 16	94.6 ± 3.6	97.7 ± 1.2
Cl.O=C(O)C=Cc1ccc(Cn2ccnc2)cc1 [Ozagrel HCl]	72.6 ± 40	135	100 ± 10	99.5	126 ± 10	122	87.7 ± 1.4	93.3 ± 30	140 ± 2.3
CC(C)C(=O)Nc1ccc([N+](=O)[O-])c(C(F)(F)F)c1 [Flutamide]	136 ± 7.3	139	71.8 ± 8	125	97.9 ± 8.4	78.4	78.9 ± 5.1	112 ± 33	116 ± 6.6
COc1cc(C2Oc3cc(C4Oc5cc(O)cc(O)c5C(=O)C4O)ccc3OC2CO)ccc1O (configuration not stated) [Silymarin]	111 ± 32	129	102 ± 19	89.4	127 ± 3.3	116	107.79 ± 0.095	93.6 ± 18	91.7 ± 2
COc1cnc(NS(=O)(=O)c2ccc(N)cc2)nc1 [Sulfameter]	97.7 ± 24	142	86.1 ± 1.6	83	93.22 ± 0.58	113	80.9 ± 21	92.2 ± 18	95.13 ± 0.27
CN(N=O)C(=O)NC1C(O)OC(CO)C(O)C1O (configuration not stated) [Streptozocin]	105 ± 4.3	123	104 ± 6.3	99.5	89.38 ± 0.52	113	83.17 ± 0.58	85 ± 16	123.9 ± 1.1
CCc1ccc(CCOc2ccc(CC3SC(=O)NC3=O)cc2)nc1 (configuration not stated) [Pioglitazone]	93 ± 44	118	123 ± 30	104	135 ± 16	133	106 ± 8.1	106 ± 21	171 ± 1.9
CCCC1CC(C(=O)NC(C(C)Cl)C2OC(SC)C(OP(=O)(O)O)C(O)C2O)N(C)C1 (configuration not stated) [Clindamycin Phosphate]	140 ± 73	112	75.6 ± 25	96.6	86.2 ± 30	89.1	73.2 ± 16	92.7 ± 20	83.5 ± 1.4
CCCN1CCCCC1C(=O)Nc1c(C)cccc1C.Cl.O (configuration not stated) [Ropivacaine hydrochloride monohydrate]	86.9 ± 16	116	105 ± 16	96.1	110.3 ± 0.64	117	96.2 ± 12	90.8 ± 14	100 ± 9.1
CC1C(NC(=O)C(=NOC(C)(C)C(=O)O)c2csc(N)n2)C(=O)N1S(=O)(=O)O (configuration not stated) [Aztreonam]	104 ± 4.2	113	96.5 ± 6.8	109	118 ± 15	114	95.9 ± 3	84.4 ± 8.5	123 ± 30

Reference: the supplement of paper PMC6992640
